Experimental data reported in PubChem BioAssay (EPA / NIEHS).
“And” between values parts separate entries of the source, which are not always exact repeats. Identical values can stand only once. The source holds several records for some structures; these can differ, active in one and inactive in another. The source made the active and inactive calls. How the source made its calls: active means hit-call score of the fitted dose curve at least 0.9, where 1 is the maximum; inactive means score below 0.9.

Key:
[1] = read-out: Forkhead box O1 (FOXO1), FOXO1 (gene 2308); experiment: LTEA_HepaRG_FOXO1: Life Technologies and Expression Analysis (LTEA) Assay for Forkhead box O1 (FOXO1) using HepaRG (AID 2283456); conditions: mRNA level, 48 h; actives raise or lower the signal
Summary of the method: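 Using one lot of HepaRG hepatic cells kept in 0.5% DMSO, the team applied test chemicals in duplicate, half-log dilutions from 100 uM, for 48 h. Expression, normalised to ACTB/GAPDH/POLR2A, was compared with vehicle in either direction.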

[2] = read-out: growth arrest and DNA damage 45 (GADD45A), GADD45A (gene 1647); experiment: LTEA_HepaRG_GADD45A: Life Technologies and Expression Analysis (LTEA) Assay for growth arrest and DNA damage 45 (GADD45A) using HepaRG (AID 2283458); conditions: mRNA level, 48 h; actives raise or lower the signal
Summary of the method: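 GADD45A expression was measured by TaqMan qRT-PCR against three housekeeping genes (ACTB, GAPDH, POLR2A) after 48 h treatment of HepaRG cells. Eight-point half-log series up to 100 uM in 0.5% DMSO, run in duplicate.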

[3] = read-out: Forkhead box O3 (FOXO3), FOXO3 (gene 2309); experiment: LTEA_HepaRG_FOXO3: Life Technologies and Expression Analysis (LTEA) Assay for Forkhead box O3 (FOXO3) using HepaRG (AID 2283459); conditions: mRNA level, 48 h; actives raise or lower the signal
Summary of the method: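 Gene-expression endpoint: FOXO3 transcript level by qRT-PCR in HepaRG cultures treated 48 h with chemicals up to 100 uM (half-log, 0.5% DMSO vehicle).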

[4] = read-out: ABC Transporter (ABCB1), ABCB1 (gene 5243); experiment: LTEA_HepaRG_ABCB1: Life Technologies and Expression Analysis (LTEA) Assay for ABC Transporter (ABCB1) using HepaRG (AID 2283460); conditions: mRNA level, 48 h; actives raise or lower the signal
Summary of the method: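 Human liver HepaRG line treated 48 h with up to 100 uM compound (eight half-log points, 0.5% DMSO); ABCB1 mRNA change fitted bidirectionally against DMSO controls.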

[5] = read-out: growth arrest and DNA damage 45 (GADD45B), GADD45B (gene 4616); experiment: LTEA_HepaRG_GADD45B: Life Technologies and Expression Analysis (LTEA) Assay for growth arrest and DNA damage 45 (GADD45B) using HepaRG (AID 2283461); conditions: mRNA level, 48 h; actives raise or lower the signal
Summary of the method: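 HepaRG, ~100,000 cells/well, 48 h plating; serum-free induction medium; cpd 100 uM top, half-log x8, 0.5% DMSO, duplicate, 48 h; lysis in RLT, RNA isolation, qRT-PCR; norm ACTB/GAPDH/POLR2A; bidirectional fit vs DMSO.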

[6] = read-out: ABC Transporter (ABCC3), ABCC3 (gene 8714); experiment: LTEA_HepaRG_ABCC3: Life Technologies and Expression Analysis (LTEA) Assay for ABC Transporter (ABCC3) using HepaRG (AID 2283462); conditions: mRNA level, 48 h; actives raise or lower the signal
Summary of the method: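 Human HepaRG, 48 h dosing, 8-pt half-log series from 100 uM, 0.5% DMSO vehicle, duplicates. ABCC3 mRNA by TaqMan qRT-PCR, housekeeping-normalized; bidirectional curve fit vs DMSO.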

[7] = read-out: ABC Transporter (ABCB11), ABCB11 (gene 8647); experiment: LTEA_HepaRG_ABCB11: Life Technologies and Expression Analysis (LTEA) Assay for ABC Transporter (ABCB11) using HepaRG (AID 2283463); conditions: mRNA level, 48 h; actives raise or lower the signal
Summary of the method: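 Using HepaRG cultures held in 0.5% DMSO, chemicals were tested at half-log dilutions from 100 uM for 48 h. Induction or suppression of ABCB11 mRNA, normalized to ACTB, GAPDH and POLR2A, was fitted bidirectionally against vehicle.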

[8] = read-out: ABC Transporter (ABCC2), ABCC2 (gene 1244); experiment: LTEA_HepaRG_ABCC2: Life Technologies and Expression Analysis (LTEA) Assay for ABC Transporter (ABCC2) using HepaRG (AID 2283464); conditions: mRNA level, 48 h; actives raise or lower the signal
Summary of the method: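 HepaRG, 48 h post-plating; serum-free induction medium; cpd 8-pt, 100 uM top, half-log, 0.5% DMSO, duplicate, 48 h. Readout: ABCC2 mRNA by qRT-PCR, norm. ACTB/GAPDH/POLR2A. Bidirectional fit vs DMSO baseline.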

[9] = read-out: Broad substrate specificity ATP-binding cassette transporter ABCG2 (Homo sapiens) (UniProt Q9UNQ0); experiment: LTEA_HepaRG_ABCG2: Life Technologies and Expression Analysis (LTEA) Assay for ABC Transporter (ABCG2) using HepaRG (AID 2283465); conditions: mRNA level, 48 h; actives raise or lower the signal
Summary of the method: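 Gene expression of ABCG2 in HepaRG liver cells is quantified by qRT-PCR following 48 h exposure across an eight-point series topping at 100 uM. Values come from bidirectional fitting relative to DMSO vehicle.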

[10] = read-out: ATP-citrate lyase (ACLY), ACLY (gene 47); experiment: LTEA_HepaRG_ACLY: Life Technologies and Expression Analysis (LTEA) Assay for ATP-citrate lyase (ACLY) using HepaRG (AID 2283466); conditions: mRNA level, 48 h; actives raise or lower the signal
Summary of the method: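 ACLY expression changes in human HepaRG liver cells are quantified by qRT-PCR after 48 h exposure to test chemicals (maximum 100 uM, half-log steps). Values are fitted in both directions relative to 0.5% DMSO vehicle.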

[11] = read-out: Peroxisomal acyl-coenzyme A oxidase 1 (ACOX1) gene, ACOX1 (gene 51); experiment: LTEA_HepaRG_ACOX1: Life Technologies and Expression Analysis (LTEA) Assay for Peroxisomal acyl-coenzyme A oxidase 1 (ACOX1) gene using HepaRG (AID 2283467); conditions: mRNA level, 48 h; actives raise or lower the signal
Summary of the method: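 Human HepaRG hepatic cultures, 48 h treatment with test chemicals up to 100 uM. ACOX1 expression read by qRT-PCR relative to 0.5% DMSO vehicle.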

[12] = read-out: Alkaline Phosphatase, Placental (ALPP) gene, ALPP (gene 250); experiment: LTEA_HepaRG_ALPP: Life Technologies and Expression Analysis (LTEA) Assay for Alkaline Phosphatase, Placental (ALPP) gene using HepaRG (AID 2283468); conditions: mRNA level, 48 h; actives raise or lower the signal;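 on AC50: differentiated human HepaRG liver cells in serum-free induction medium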
Summary of the method: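 HepaRG, 48 h plating then 48 h dosing, serum-free induction medium, 0.5% DMSO. 8 conc, half-log, max 100 uM, duplicates. Endpoint: ALPP transcript by qRT-PCR, housekeeping-normalized; gain or loss fitted vs DMSO.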

[13] = read-out: Bcl-2 (BAD) gene, BAD (gene 572); experiment: LTEA_HepaRG_BAD: Life Technologies and Expression Analysis (LTEA) Assay for Bcl-2 (BAD) gene using HepaRG (AID 2283469); conditions: mRNA level, 48 h; actives raise or lower the signal
Summary of the method: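 Activity values reflect up- or down-regulation of BAD mRNA in human HepaRG hepatic cells treated 48 h in serum-free medium, with eight-point half-log dosing capped at 100 uM and 0.5% DMSO vehicle.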

[14] = read-out: Bcl-2 (BAX) gene, BAX (gene 581); experiment: LTEA_HepaRG_BAX: Life Technologies and Expression Analysis (LTEA) Assay for Bcl-2 (BAX) gene using HepaRG (AID 2283470); conditions: mRNA level, 48 h; actives raise or lower the signal
Summary of the method: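 Gene expression measured by Fluidigm qRT-PCR with three housekeeping genes for normalisation. HepaRG cells, plated 48 h beforehand, treated 48 h at up to 100 uM (8-point, half-log) in 0.5% DMSO. Bidirectional fitting versus DMSO.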

[15] = read-out: adenosine kinase (ADK) gene, ADK (gene 132); experiment: LTEA_HepaRG_ADK: Life Technologies and Expression Analysis (LTEA) Assay for adenosine kinase (ADK) gene using HepaRG (AID 2283471); conditions: mRNA level, 48 h; actives raise or lower the signal
Summary of the method: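 Following 48 h exposure of HepaRG cells in 0.5% DMSO (top concentration 100 uM, duplicate wells), ADK mRNA induction or suppression was measured by qRT-PCR, normalised to ACTB/GAPDH/POLR2A, and fitted bidirectionally relative to vehicle.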

[16] = read-out: Alpha-fetoprotein (AFP) gene, AFP (gene 174); experiment: LTEA_HepaRG_AFP: Life Technologies and Expression Analysis (LTEA) Assay for Alpha-fetoprotein (AFP) gene using HepaRG (AID 2283472); conditions: mRNA level, 48 h; actives raise or lower the signal
Summary of the method: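 AFP transcript measured by TaqMan qRT-PCR with three housekeeping genes for normalization, after 48 h chemical treatment of HepaRG cells (top 100 uM, half-log steps, 0.5% DMSO). Gain or loss fitted against vehicle.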

[17] = read-out: BCL2L11 (gene 10018); experiment: LTEA_HepaRG_BCL2L11: Life Technologies and Expression Analysis (LTEA) Assay for Bcl-2 (BCL2L11) gene using HepaRG (AID 2283473); conditions: mRNA level, 48 h; actives raise or lower the signal
Summary of the method: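 Read-out is BCL2L11 transcript level by qRT-PCR, normalized to three housekeeping genes and fitted bidirectionally against 0.5% DMSO vehicle. HepaRG cells received chemicals for 48 h in serum-free induction medium, 100 uM down in half-log dilutions.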

[18] = read-out: Apolipoprotein A-V (APOA5) gene, APOA5 (gene 116519); experiment: LTEA_HepaRG_APOA5: Life Technologies and Expression Analysis (LTEA) Assay for Apolipoprotein A-V (APOA5) gene using HepaRG (AID 2283474); conditions: mRNA level, 48 h; actives raise or lower the signal
Summary of the method: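 Readout is APOA5 transcript level by qRT-PCR on Fluidigm dynamic arrays, normalized to three housekeeping genes. HepaRG cultures received chemicals for 48 h at up to 100 uM (half-log steps, 0.5% DMSO), with gain or loss scored relative to DMSO.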

[19] = read-out: Apoptosis regulator Bcl-2 (Homo sapiens) (UniProt P10415); experiment: LTEA_HepaRG_BCL2: Life Technologies and Expression Analysis (LTEA) Assay for Bcl-2 gene using HepaRG (AID 2283475); conditions: mRNA level, 48 h; actives raise or lower the signal
Summary of the method: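 qRT-PCR of BCL2 transcript, normalized to three housekeeping genes (ACTB, GAPDH, POLR2A), after 48 h chemical exposure of HepaRG cells; concentrations top 100 uM with half-log dilutions, 0.5% DMSO vehicle, duplicates; changes up or down fitted relative to vehicle.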

[20] = CEETOX_H295R_TESTO: CeeTox H295R High-throughput Steroidogenesis Assay for Testosterone (TESTO) (AID 2283457); conditions: actives raise or lower the signal
Summary of the method: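 H295R, passage ≤10, 48 h dosing; media extracted with MTBE → HPLC-MS/MS for testosterone; 7-pt standard curve sets LLOQ/ULOQ; bidirectional fit vs DMSO; MTT viability same wells.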

Measured: AC50

Sequence of Broad substrate specificity ATP-binding cassette transporter ABCG2 (Homo sapiens) (Q9UNQ0 whole entry, looked up): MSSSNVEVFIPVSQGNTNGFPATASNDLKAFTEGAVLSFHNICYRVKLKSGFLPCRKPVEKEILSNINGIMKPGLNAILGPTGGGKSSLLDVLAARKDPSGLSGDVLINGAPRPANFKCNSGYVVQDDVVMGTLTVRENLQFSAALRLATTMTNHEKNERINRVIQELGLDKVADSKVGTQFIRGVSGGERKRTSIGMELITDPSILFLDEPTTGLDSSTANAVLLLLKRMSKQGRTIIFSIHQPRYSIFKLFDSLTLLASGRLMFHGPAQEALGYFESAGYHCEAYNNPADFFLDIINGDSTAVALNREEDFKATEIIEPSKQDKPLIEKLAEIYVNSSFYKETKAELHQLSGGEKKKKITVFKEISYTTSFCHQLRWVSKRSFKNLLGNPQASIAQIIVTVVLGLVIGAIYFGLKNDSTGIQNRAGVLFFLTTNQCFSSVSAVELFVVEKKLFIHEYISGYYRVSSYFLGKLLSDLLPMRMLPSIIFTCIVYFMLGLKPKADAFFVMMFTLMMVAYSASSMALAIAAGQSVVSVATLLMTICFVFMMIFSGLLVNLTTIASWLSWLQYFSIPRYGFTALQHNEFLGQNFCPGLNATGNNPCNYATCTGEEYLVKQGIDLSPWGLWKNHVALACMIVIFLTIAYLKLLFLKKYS
Sequence of Apoptosis regulator Bcl-2 (Homo sapiens) (P10415 whole entry, looked up): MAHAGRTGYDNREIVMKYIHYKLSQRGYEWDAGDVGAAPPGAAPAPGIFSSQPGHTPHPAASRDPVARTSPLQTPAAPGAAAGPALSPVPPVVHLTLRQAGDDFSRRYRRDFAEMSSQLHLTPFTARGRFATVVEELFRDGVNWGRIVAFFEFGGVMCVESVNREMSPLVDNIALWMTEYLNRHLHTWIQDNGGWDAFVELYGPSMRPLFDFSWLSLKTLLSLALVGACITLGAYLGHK

CC(C)(C)c1ccc(CSc2cnn(C(C)(C)C)c(=O)c2Cl)cc1
inactive: [5] | [6] | [11] | [13] | [15]
active: [1] 2.12 µM | [2] 1.99 µM | [3] 1.49 µM | [4] 4.66 µM | [7] 2.21 µM | [8] 9.03 µM | [9] 2.89 µM | [10] 1.72 µM | [12] 1.08 µM | [14] 6.27 µM | [16] 2.47 µM | [17] 1.93 µM | [18] 12 µM | [19] 2.89 µM

C=CCC1=C(C)C(OC(=O)C2C(C=C(C)C)C2(C)C)CC1=O (stereo not given)
inactive: [1] | [2] | [3] | [4] | [5] | [6] | [8] | [10] | [11] | [12] | [13] | [14] | [15] | [17] | [18] | [19]
active: [7] 64.8 µM and 79.9 µM and 19 µM | [9] 50 µM and 79.2 µM | [11] 90.9 µM | [12] 92.4 µM and 71.1 µM | [16] 90.3 µM and 79.8 µM and 66.3 µM | [18] 0.000839 µM

O=C(Nc1ccccc1)Nc1ccnc(Cl)c1
inactive: [1] | [5] | [14] | [17]
active: [2] 70.7 µM | [3] 25.3 µM | [4] 84.3 µM | [6] 85.7 µM | [7] 26.5 µM | [8] 89.9 µM | [9] 83.9 µM | [10] 80.4 µM | [11] 73.7 µM | [12] 3.48 µM | [13] 74.2 µM | [15] 78.2 µM | [16] 25.2 µM | [18] 71.9 µM | [19] 69.8 µM

CC1=C(C(=O)Nc2ccccc2)SCCO1
active: [3] 50 µM | [5] 50 µM | [7] 50 µM | [18] 50 µM
inactive: all other assays above

CCCCNC(=O)n1c(NC(=O)OC)nc2ccccc21
inactive: all assays above
